Measurements reported in PubChem BioAssay (NCATS).
Several values for one entry are separate records, joined by “and”; a condition that tells them apart may be missing. Identical values can stand only once. Records with an inconclusive call do not appear. Activity calls are given as the source filed them. Unless noted, calls come from the whole dose curve; as a rule, active = well fitted curve in the direction sought with a large enough effect; inconclusive = small, poorly fitted or top-dose-only effect, or another doubt; inactive = no such curve, though single readings can be large; an effect the other way counts as inactive or inconclusive. Where a SMILES comes first, the peptide text is derived from it. [ ]: non-standard residue; d: D form. pGlu = O=C1CC[C@@H](C(=O)O)N1

Experiments:
[1] = Primary qHTS for inhibitors of nuclear receptor binding SET domain protein 2 (NSD2) in an RCH-ACV wild type WT cells (2C) (AID 1645877); note: nearly all actives have a fitted effect of over 70% in size; note: potency is the fitted concentration of half-maximal effect
[2] = molecular target: Catechol O-methyltransferase (Homo sapiens) (UniProt P21964); assay: Confirmatory Screen for Target Class Profiling of Small Molecule Inhibitors of Methyltransferases (AID 1745852; calls by dose curve; for activity change, negative = inhibition: % is set by controls: 0 for no effect and ±100 for the full control effect); conditions: MTase-Glo luminescence, SAH detection, recombinant enzyme; measured here: COMT max response; stronger effect = lower value
Sequence of Catechol O-methyltransferase (Homo sapiens) (P21964 whole entry, looked up): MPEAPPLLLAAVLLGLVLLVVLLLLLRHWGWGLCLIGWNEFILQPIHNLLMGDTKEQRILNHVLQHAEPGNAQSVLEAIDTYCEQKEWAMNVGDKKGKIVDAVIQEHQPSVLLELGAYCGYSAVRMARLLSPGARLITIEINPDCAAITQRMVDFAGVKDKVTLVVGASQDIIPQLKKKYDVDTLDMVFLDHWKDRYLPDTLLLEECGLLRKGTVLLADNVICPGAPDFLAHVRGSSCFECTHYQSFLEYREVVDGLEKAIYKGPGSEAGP

[3] = molecular target: Guanidinoacetate N-methyltransferase (Homo sapiens) (UniProt Q14353); assay: as above; conditions: MTase-Glo luminescence, SAH detection, recombinant enzyme; at 57.3 µM (top of the series)
[4] = molecular target: Nicotinamide N-methyltransferase (Homo sapiens) (UniProt P40261); assay: as above; conditions: MTase-Glo luminescence, SAH detection, recombinant enzyme; measured here: NNMT max response; stronger effect = lower value
Sequence of Nicotinamide N-methyltransferase (Homo sapiens) (P40261 whole entry, looked up): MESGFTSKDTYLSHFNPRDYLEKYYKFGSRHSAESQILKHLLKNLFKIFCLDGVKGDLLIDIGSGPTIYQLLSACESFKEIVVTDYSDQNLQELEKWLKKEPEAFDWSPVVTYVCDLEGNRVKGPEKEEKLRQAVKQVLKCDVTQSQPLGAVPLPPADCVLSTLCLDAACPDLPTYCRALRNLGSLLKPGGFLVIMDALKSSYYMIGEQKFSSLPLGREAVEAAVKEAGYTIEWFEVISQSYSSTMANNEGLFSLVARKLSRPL

[5] = molecular target: Phenylethanolamine N-methyltransferase (Homo sapiens) (UniProt P11086); assay: as above; conditions: MTase-Glo luminescence, SAH detection, recombinant enzyme; measured here: PNMT max response; stronger effect = lower value
Sequence of Phenylethanolamine N-methyltransferase (Homo sapiens) (P11086 whole entry, looked up, the tested form may be a part): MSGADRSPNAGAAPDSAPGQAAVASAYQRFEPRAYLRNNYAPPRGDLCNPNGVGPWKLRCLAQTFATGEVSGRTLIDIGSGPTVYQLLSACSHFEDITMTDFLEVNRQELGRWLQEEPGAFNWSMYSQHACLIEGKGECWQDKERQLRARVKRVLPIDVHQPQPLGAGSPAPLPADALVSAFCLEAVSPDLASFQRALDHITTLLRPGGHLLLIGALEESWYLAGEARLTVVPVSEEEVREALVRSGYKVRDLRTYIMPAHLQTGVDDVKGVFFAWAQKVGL

[6] = Primary qHTS for inhibitors of nuclear receptor binding SET domain protein 2 (NSD2) in an isogenic RCH-ACV NSD2 p.E1099K mutant (9B) (AID 1645876); note: nearly all actives have a fitted effect of over 70% in size; note: potency is the fitted concentration of half-maximal effect
[7] = molecular target: Rap guanine nucleotide exchange factor 3 (Homo sapiens) (UniProt O95398); assay: Confirmatory qHTS for antagonist of cAMP-regulated guanine nucleotide exchange factor 3 (EPAC1) (AID 1645880); note: nearly all actives have a fitted effect of over 55% in size; note: potency is the fitted concentration of half-maximal effect
Sequence of Rap guanine nucleotide exchange factor 3 (Homo sapiens) (O95398 whole entry, looked up): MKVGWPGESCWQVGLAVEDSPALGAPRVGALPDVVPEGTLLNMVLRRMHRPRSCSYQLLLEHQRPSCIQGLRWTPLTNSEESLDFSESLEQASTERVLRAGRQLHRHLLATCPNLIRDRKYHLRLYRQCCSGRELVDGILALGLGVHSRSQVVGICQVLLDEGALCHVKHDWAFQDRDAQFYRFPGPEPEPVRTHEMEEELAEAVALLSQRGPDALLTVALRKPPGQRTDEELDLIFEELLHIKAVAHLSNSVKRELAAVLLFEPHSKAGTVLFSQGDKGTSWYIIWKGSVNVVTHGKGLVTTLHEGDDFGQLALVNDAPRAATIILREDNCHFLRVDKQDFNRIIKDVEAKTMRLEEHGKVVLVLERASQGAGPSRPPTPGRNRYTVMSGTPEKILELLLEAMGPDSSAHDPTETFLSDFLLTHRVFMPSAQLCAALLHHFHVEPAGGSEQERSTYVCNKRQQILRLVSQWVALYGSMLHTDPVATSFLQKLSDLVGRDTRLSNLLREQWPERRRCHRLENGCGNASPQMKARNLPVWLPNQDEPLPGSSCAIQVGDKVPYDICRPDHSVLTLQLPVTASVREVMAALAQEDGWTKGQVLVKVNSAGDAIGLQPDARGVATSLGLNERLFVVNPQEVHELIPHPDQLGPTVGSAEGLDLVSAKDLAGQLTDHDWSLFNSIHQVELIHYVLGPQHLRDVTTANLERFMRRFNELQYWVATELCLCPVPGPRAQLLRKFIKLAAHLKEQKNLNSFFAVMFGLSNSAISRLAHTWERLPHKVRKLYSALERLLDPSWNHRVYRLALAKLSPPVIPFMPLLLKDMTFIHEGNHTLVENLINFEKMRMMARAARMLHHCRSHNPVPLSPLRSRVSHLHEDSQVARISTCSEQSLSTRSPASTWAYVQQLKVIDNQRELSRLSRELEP
Outline: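 Released BODIPY-GDP fluoresces less than Rap1-bound BODIPY-GDP; the signal is followed at 480/540 nm at 5-min intervals over 30 min, after 5 min at room temperature. Reactions contain 100 nM EPAC1, 250 nM RAP1B-BODIPY-GDP and 50 uM GDP; results are normalized to ATA and DMSO.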

[8] = molecular target: Rap guanine nucleotide exchange factor 3 (Homo sapiens) (UniProt O95398); assay: Confirmatory qHTS for agonist of cAMP-regulated guanine nucleotide exchange factor 3 (EPAC1) (AID 1645881); note: nearly all actives have a fitted effect of over 75% in size; note: potency is the fitted concentration of half-maximal effect
[9] = molecular target: Rap guanine nucleotide exchange factor 4 (Homo sapiens) (UniProt Q8WZA2); assay: Confirmatory qHTS for antagonist of cAMP-regulated guanine nucleotide exchange factor 4 (EPAC2) (AID 1645885); note: nearly all actives have a fitted effect of over 25% in size; note: potency is the fitted concentration of half-maximal effect; for activity change, negative = inhibition: % is set by controls: 0 for no effect and ±100 for the full control effect
Sequence of Rap guanine nucleotide exchange factor 4 (Homo sapiens) (Q8WZA2 whole entry, looked up): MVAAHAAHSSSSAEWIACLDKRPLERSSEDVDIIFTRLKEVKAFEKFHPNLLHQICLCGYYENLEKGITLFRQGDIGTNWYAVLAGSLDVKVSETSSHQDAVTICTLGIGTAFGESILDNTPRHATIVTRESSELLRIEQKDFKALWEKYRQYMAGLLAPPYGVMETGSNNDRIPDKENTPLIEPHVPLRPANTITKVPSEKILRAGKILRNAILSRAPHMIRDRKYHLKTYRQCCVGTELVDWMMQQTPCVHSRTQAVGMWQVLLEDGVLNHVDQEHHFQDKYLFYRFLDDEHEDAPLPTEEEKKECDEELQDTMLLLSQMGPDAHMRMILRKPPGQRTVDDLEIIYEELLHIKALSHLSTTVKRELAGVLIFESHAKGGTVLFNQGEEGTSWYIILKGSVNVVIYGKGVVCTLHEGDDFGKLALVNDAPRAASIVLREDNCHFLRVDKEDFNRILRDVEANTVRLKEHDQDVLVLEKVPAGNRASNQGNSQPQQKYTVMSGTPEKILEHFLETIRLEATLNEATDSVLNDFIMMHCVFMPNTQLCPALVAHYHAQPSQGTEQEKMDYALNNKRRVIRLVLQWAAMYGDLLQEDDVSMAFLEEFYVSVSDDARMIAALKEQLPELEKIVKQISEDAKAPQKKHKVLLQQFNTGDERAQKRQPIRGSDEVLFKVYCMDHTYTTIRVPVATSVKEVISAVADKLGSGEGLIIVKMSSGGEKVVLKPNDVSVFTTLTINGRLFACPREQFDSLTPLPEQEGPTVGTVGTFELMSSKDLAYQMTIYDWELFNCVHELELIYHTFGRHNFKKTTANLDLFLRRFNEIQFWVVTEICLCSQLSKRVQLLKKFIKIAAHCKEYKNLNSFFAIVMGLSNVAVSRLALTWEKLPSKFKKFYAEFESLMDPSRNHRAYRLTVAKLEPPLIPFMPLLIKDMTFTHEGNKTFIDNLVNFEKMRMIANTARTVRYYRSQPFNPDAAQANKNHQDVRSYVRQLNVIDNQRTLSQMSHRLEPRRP

[10] = molecular target: Rap guanine nucleotide exchange factor 4 (Homo sapiens) (UniProt Q8WZA2); assay: Confirmatory qHTS for agonist of cAMP-regulated guanine nucleotide exchange factor 4 (EPAC2) (AID 1645884);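 note: nucleotide exchange releases bodipy-GDP from Rap1 and this lowers its fluorescence; nearly all actives have a fitted effect of over 65% in size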; note: potency is the fitted concentration of half-maximal effect

## CC1(C)O[C@@H]2C[C@H]3[C@@H]4CCC5=CC(=O)C=C[C@]5(C)[C@@]4(F)[C@@H](O)C[C@]3(C)[C@]2(C(=O)CO)O1
[1]
  Potency: 59.6 nM (active) and 13.2 nM (active)

## CCOC(=O)Cn1cccc1-c1nc(-c2ccc(OC)cc2)c(-c2ccc(OC)cc2)s1
[1]
  Potency: inactive
[2]
  activity: -5.88%
[3]
  activity change, negative = inhibition: -8.59%
[4]
  activity: -5.59%
[5]
  activity: -4.51%

## C=CC[N+]1([C@H]2C[C@H]3[C@@H]4CC[C@H]5C[C@H](OC(C)=O)[C@@H](N6CCCCC6)C[C@]5(C)[C@H]4CC[C@]3(C)[C@H]2OC(=O)CC)CCCCC1
[6]
  Potency: inactive
[1]
  Potency: inactive
[2]
  activity: -2.74%
[3]
  activity change, negative = inhibition: 0%
[4]
  activity: -7.38%
[5]
  activity: -11.5%

## Cn1cnc2c(NCc3ccccc3)nc(NCCO)nc21
[1]
  Potency: inactive

## O=C(O)/C=C(\CC(=O)O)C(=O)O
[1]
  Potency: inactive

## COc1cc2c(cc1OC)C(=O)CC2
[1]
  Potency: inactive

## CCNC(=O)[C@@H]1CCCN1C(=O)[C@H](CCCN=C(N)N)NC(=O)[C@H](CC(C)C)NC(=O)CNC(=O)[C@H](Cc1ccc(O)cc1)NC(=O)[C@H](CO)NC(=O)[C@H](Cc1c[nH]c2ccccc12)NC(=O)[C@H](Cc1cnc[nH]1)NC(=O)[C@@H]1CCC(=O)N1 ([pGlu]HWSYGLRP-NHEt)
[1]
  Potency: inactive

## CCCC(=O)O[C@]1(C(=O)CCl)[C@@H](C)C[C@H]2[C@@H]3CCC4=CC(=O)C=C[C@]4(C)[C@@]3(F)C(=O)C[C@@]21C
[1]
  Potency: 0.0007 µM (active)

## Nc1cccc2c(N)cccc12
[6]
  Potency: 24.3 µM (active)
[1]
  Potency: 3.86 µM (active)
[7]
  Potency: inactive
[8]
  Potency: inactive
[9]
  Potency: inactive

## CCC(=O)O[C@]1(C(=O)COC)[C@@H](C)C[C@H]2[C@@H]3CCC4=CC(=O)C=C[C@]4(C)C3(F)[C@@H](O)C[C@@]21C (some centres not stated)
[1]
  Potency: 0.0033 µM (active)

## CC1(C)O[C@@H]2C[C@H]3[C@@H]4C[C@H](F)C5=CC(=O)C=C[C@]5(C)[C@@]4(F)[C@@H](O)C[C@]3(C)[C@]2(C(=O)CO)O1
[1]
  Potency: 0.8 nM (active) and 5.9 nM (active)

## C[C@H]1C[C@H](O)c2ccsc2S1(=O)=O
[1]
  Potency: inactive

## CC(C)(c1ccc(O)cc1)c1ccc(O)cc1
[7]
  Potency: inactive
[8]
  Potency: inactive
[10]
  Potency: inactive
[9]
  Potency: 80.4 µM (active)

## CC(C)(C)c1ccc(C(=O)CCCCl)cc1
[6]
  Potency: inactive
[1]
  Potency: inactive

## CN1CC[C@H](c2c(O)cc(O)c3c(=O)cc(-c4ccccc4Cl)oc23)[C@H](O)C1
[6]
  Potency: 0.0211 µM (active)
[1]
  Potency: 0.0106 µM (active)

## C[N+](C)(CCOc1ccccc1)Cc1cccs1
[1]
  Potency: 26.6 µM (active)

## CCN1C(=O)c2ccccc2C1Nc1ccc(OCCN2CCCCC2)cc1 (configuration not stated)
[6]
  Potency: inactive
[1]
  Potency: inactive
[2]
  activity: -0.796%
[3]
  activity change, negative = inhibition: 1.78%
[4]
  activity: 1.49%
[5]
  activity: 0.197%

## CC(=O)OCC(=O)[C@@]1(O)CCC2C3CCC4=CC(=O)CC[C@]4(C)C3[C@@H](O)C[C@@]21C (some centres not stated)
[6]
  Potency: inactive
[1]
  Potency: 0.15 µM (active)

## O=C(Nc1ccc(S(=O)(=O)N2CCOCC2)cc1)c1cc(Cl)ccc1NS(=O)(=O)c1ccc(Cl)s1
[6]
  Potency: inactive
[1]
  Potency: inactive
[7]
  Potency: 35.2 µM (active)
[9]
  Potency: 24.8 µM (active)

## Nc1ccc2cc3ccc(N)cc3nc2c1
[6]
  Potency: 2.37 µM (active)
[1]
  Potency: 1.68 µM (active)
[7]
  Potency: inactive
[8]
  Potency: 17.7 µM (active)
[10]
  Potency: 22.3 µM (active)
[9]
  Potency: inactive

## CCCCC(=O)OCC(=O)[C@H]1[C@H](C)C[C@H]2[C@@H]3C[C@H](F)C4=CC(=O)C=C[C@]4(C)[C@@]3(F)[C@@H](O)C[C@@]21C
[1]
  Potency: 0.0033 µM (active)

## CC(C)N(CCC(=O)c1ccc2ccccc2c1)Cc1ccccc1
[6]
  Potency: 6.61 µM (active) and 8.2 µM (active)
[1]
  Potency: 5.25 µM (active) and 11.6 µM (active)
[2]
  activity: 3.44%
[3]
  activity change, negative = inhibition: 9.33%
[4]
  activity: -17.4%
[5]
  activity: 4.13%

## CN(C)CCOC(c1ccccc1)c1ccc(Br)cc1 (configuration not stated)
[1]
  Potency: 23.7 µM (active)

## CCCCC/C=C\C/C=C\CCCCCCCC(=O)NC(C)c1ccccc1 (configuration not stated)
[1]
  Potency: 16.8 µM (active)

## CC(C)=CCC/C(C)=C/CC/C(C)=C/C(=O)OCC(=O)[C@@]1(O)CC[C@H]2[C@@H]3CCC4=CC(=O)C=C[C@]4(C)[C@H]3[C@@H](O)C[C@@]21C
[1]
  Potency: 4.73 µM (active)
